Bioassay records from PubChem.
Rows were chosen to be rich in hits. Some 3.1% of all compounds tested hit in one or more screens of this group.
EP2 mod: EP2 receptor modulators, cAMP readout, primary screen, cell-based, HTRF cAMP, PGE2 stimulation. Prostaglandin E2 receptor EP2 subtype (Homo sapiens), P43116. EP2-expressing cells, cAMP HTRF FRET, PGE2 co-stimulation. induction, % at 25 µM. hit rate 0.83% among 260,000. AID 940, 2007;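 active = compounds whose cAMP rise, as percent of the full-agonist control response, exceeds 60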;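 note: rat C6 glioma line stably carrying human EP2 under a CMV promoter; the protocol text gives 20 µM as final concentration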
Target sequence (P43116 whole entry, looked up): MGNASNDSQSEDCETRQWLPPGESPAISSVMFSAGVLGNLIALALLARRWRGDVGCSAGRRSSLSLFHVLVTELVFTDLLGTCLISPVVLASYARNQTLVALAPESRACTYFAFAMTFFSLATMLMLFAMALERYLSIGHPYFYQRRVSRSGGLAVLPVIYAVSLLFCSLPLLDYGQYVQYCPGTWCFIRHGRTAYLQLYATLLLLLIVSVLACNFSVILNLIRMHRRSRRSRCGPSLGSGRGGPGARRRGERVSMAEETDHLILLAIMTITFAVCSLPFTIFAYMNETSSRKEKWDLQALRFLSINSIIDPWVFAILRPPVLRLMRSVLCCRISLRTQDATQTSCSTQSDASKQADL
PGE2 EP2 inh: human EP2 receptor antagonists, primary screen, TR-FRET cAMP, C6 glioma cells; C6 glioma cells expressing human EP2; cells stimulated with saturating PGE2; AID 1422, 2008; hit rate 0.52% among 260,000; Prostaglandin E2 receptor EP2 subtype (Homo sapiens), P43116; inhibition, % at 25 µM;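 active = percent inhibition above 40 after rounding to a whole number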;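 note: rat C6 glioma host cells with rolipram phosphodiesterase inhibitor present; the protocol text gives 20 µM as final concentration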
Cl transport mod: KCC2 cotransporter modulators, thallium flux, primary screen, cell-based, HEK293 KCC2, FluoZin-2 fluorescence, MLSMR; Solute carrier family 12 member 5 (Homo sapiens), Q9H2X9; KCC2 cells, thallium flux FluoZin-2 fluorescence; B-score of Tl+ flux slope (higher = more flux/activation; lower = inhibition) at 10 µM; hit rate 2.2% among 190,000; AID 1456, 2008;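 active = thallium flux slope and its plate-corrected score both differing from the plate sample mean at a set confidence after two filtering rounds, in either direction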;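 note: slope of fluorescence scaled to starting intensity during 10 to 20 s after thallium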
S1P3 antag: S1P3 receptor antagonists, primary screen, cell-based; Sphingosine 1-phosphate receptor 3 (Homo sapiens), Q99500; CHO S1P3 NFAT-BLA reporter, FRET fluorescence, antagonist mode; inhibition, % at 4.98 µM; hit rate 0.27% among 170,000;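 active = inhibition above the plate cutoff, the mean inhibition of test wells on that plate plus 3 SD, cut at about 28% in these data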;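 note: cells challenged with S1P at its EC80 of 0.8 µM; blue over green emission ratio from cleaved BLA substrate after 4 h stimulation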
Target sequence (Q99500 whole entry, looked up): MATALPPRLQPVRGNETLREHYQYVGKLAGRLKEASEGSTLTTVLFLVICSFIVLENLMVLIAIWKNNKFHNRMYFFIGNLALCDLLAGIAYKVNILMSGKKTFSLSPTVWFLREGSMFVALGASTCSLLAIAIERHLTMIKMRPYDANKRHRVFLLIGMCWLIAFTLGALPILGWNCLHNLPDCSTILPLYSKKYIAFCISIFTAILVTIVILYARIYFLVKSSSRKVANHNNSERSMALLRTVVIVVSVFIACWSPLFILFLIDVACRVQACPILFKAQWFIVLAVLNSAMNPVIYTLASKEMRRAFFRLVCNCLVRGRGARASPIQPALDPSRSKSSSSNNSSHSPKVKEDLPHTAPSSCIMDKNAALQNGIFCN
Of the large screens only hits and unclear results are named; the others gave an inactive call; ! = not confirmed by another sample.

O=C(/C=C/c1cccs1)NC(=S)NNC(=O)c1ccccc1O	Cl transport mod 12
C=C(/C=C(\NC(=O)c1ccccc1)C(=O)N1CCC(N2CCCCC2)CC1)S/C=C\C	none (no result: Cl transport mod, S1P3 antag)
CCOc1cc(S(=O)(=O)n2c(C)nc3ccccc32)ccc1Cl	EP2 mod 80.4 (no result: Cl transport mod, S1P3 antag)
O=c1[nH]c(=O)c2cc(S(=O)(=O)N3CCCC(c4ccccc4)C3)ccc2[nH]1 (configuration not stated)	none (no result: Cl transport mod, S1P3 antag)
Cc1ccc(NC(=O)Nc2ccc3c(c2)N(C)C(=O)CS3)cc1C	none (no result: S1P3 antag)
CC(C)(C)NC(=O)C(c1ccccc1F)N(C(=O)c1ccc2c(c1)OCCO2)C1CCCC1 (configuration not stated)	none (no result: Cl transport mod, S1P3 antag)
O=C(O)CC/C(=N\NC(=O)c1ccccc1Br)c1ccccc1	none
O=c1c2cc(Cl)ccc2[nH]c(=S)n1Cc1cccs1	Cl transport mod 19
C=CCc1cccc2cc(C(=O)Nc3cccc(C(=O)O)c3)c(=O)oc12	EP2 mod 100.5
CC(CCC(=O)O)[C@H]1CCC2C3C(C[C@H](O)[C@@]21C)[C@@]1(C)CC[C@@H](O)C[C@H]1C[C@H]3O (some centres not stated)	none (no result: Cl transport mod, S1P3 antag)
Cc1ccc2[nH]c(O)c(N=Nc3nc4ccccc4s3)c2c1	Cl transport mod 39.6
Cc1cc(C)nc(Nc2ccc(OC(C)C)cc2)n1	none (no result: Cl transport mod, S1P3 antag)
CCOC(=O)c1c(NS(=O)(=O)c2cccc(OC)c2)sc2c1CCC2	Cl transport mod 37.7
Cc1cc(=O)c2cc(Br)ccc2[nH]1	none (no result: Cl transport mod, S1P3 antag)
Nc1cc(S(N)(=O)=O)ccc1SSc1ccc(S(N)(=O)=O)cc1N	PGE2 EP2 inh 59.6 (no result: Cl transport mod, S1P3 antag)
O=C(O)c1cccc(S(=O)(=O)Nc2ccccn2)c1	PGE2 EP2 inh 63 (no result: Cl transport mod, S1P3 antag)
Cc1ccc(C(=O)Nc2cc(Cl)ccc2N2CCCCC2)s1	EP2 mod 62.4 (no result: S1P3 antag)
CN(CC(=O)NCCc1ccccc1)S(=O)(=O)c1cccc2nsnc12	none
Cn1ccnc1Sc1nc(Nc2cccc(Cl)c2)nc(N2CCOCC2)n1	EP2 mod 61 (no result: Cl transport mod)
CCC(C)NC(=O)C1CC(=O)N(c2ccccc2F)C1 (configuration not stated)	none (no result: Cl transport mod, S1P3 antag)
COc1ccc(C(=O)Nc2nnc(-c3ccco3)s2)cc1	none (no result: S1P3 antag)
O=C(/C(=C/O)N=Nc1ccc(Cl)cc1)c1ccncc1	none (no result: S1P3 antag)
Cc1cc2c(o1)c1cnn(CC(=O)NC(C)(C)C)c(=O)c1n2C	none (no result: PGE2 EP2 inh, Cl transport mod, S1P3 antag)
N[C@@H](CSC1(c2ccc(Cl)cc2)c2ccccc2-c2ccccc21)C(=O)O	PGE2 EP2 inh 44 (no result: Cl transport mod, S1P3 antag)
Cc1ccc2[nH]c(-c3ccccc3)cc(=O)c2c1	S1P3 antag 60
C[C@@]1(CO)[C@H](O)CC[C@]2(C)[C@@H]1CC[C@H]1C[C@H]3C[C@]12CC[C@@]3(O)COC(=O)CN	PGE2 EP2 inh 51.7 (no result: Cl transport mod, S1P3 antag)
CCS(=O)(=O)N1CCCC(C(=O)N2CCc3ccccc3C2)C1 (configuration not stated)	none (no result: PGE2 EP2 inh, Cl transport mod)
COC(=O)c1ccc(NC(=S)NC(=O)c2c(Cl)cnn2C)cc1	Cl transport mod 36.3
CCn1c(=O)c(C(=O)NCCc2ccccc2)c(O)c2ccccc21	EP2 mod 61
O=C1NC(=O)N(c2ccc3c(c2)OCO3)C(=O)/C1=C/c1ccc(N2CCOCC2)o1	none (no result: Cl transport mod, S1P3 antag)
COc1ccc(-c2nnc3n2N=C(c2ccccc2)CS3)cc1OC	none (no result: EP2 mod, PGE2 EP2 inh, Cl transport mod)
Cc1cc(SCC(=O)Nc2ccc(N(C)C)cc2)nc2ccccc12	none (no result: Cl transport mod, S1P3 antag)
CCc1[nH]nc2c1C(c1ccsc1)C(C#N)=C(N)O2 (configuration not stated)	none (no result: S1P3 antag)
COc1ccc(N2CC(C(=O)OCC(=O)c3ccc(Cl)cc3Cl)CC2=O)cc1 (configuration not stated)	none (no result: Cl transport mod, S1P3 antag)
Cc1ccc(S(=O)(=O)c2ccc(C)cc2)cc1	none (no result: S1P3 antag)
O=C(O)c1cccc(CSc2nc(-c3ccc(Cl)cc3)cc(C(F)(F)F)n2)c1	EP2 mod 64 (no result: Cl transport mod, S1P3 antag)
CCOc1ccc2[nH]c(=O)c(CN(CCc3ccccc3)Cc3nnnn3C3CCCCC3)cc2c1	EP2 mod 62.1 (no result: Cl transport mod, S1P3 antag)
CCSc1nc2c(c(=O)n(C)c(=O)n2C)n1Cc1cccc2ccccc12	EP2 mod 72 (no result: Cl transport mod, S1P3 antag)
O=C(NN=C1c2ccccc2-c2ccccc21)c1ccccc1Br	Cl transport mod 13.9 (no result: S1P3 antag)
CC(C)COC(=O)c1cccc2c1-c1ccccc1/C2=N\O	EP2 mod 63 (no result: PGE2 EP2 inh, S1P3 antag)
O=C(CSc1nc2c(c(=O)n1-c1ccccc1)SCC2)N1CCOCC1	none
Cc1ccc(S(=O)(=O)NN/C(=N/S(=O)(=O)c2ccccc2)c2ccccc2)cc1	none
Cc1ccc(C)c(NC(=S)c2nc3ccccc3s2)c1	Cl transport mod 22
Oc1nc(Nc2ccccc2)sc1/C=C1\C=Nc2ccccc21	PGE2 EP2 inh 72 (no result: Cl transport mod)
O=C(c1cc(C2CC2)[nH]n1)N1CCn2c(CO)nnc2C1	none (no result: PGE2 EP2 inh, Cl transport mod, S1P3 antag)
NCCN1C(=O)c2ccccc2[C@@]1(O)c1ccc(Cl)cc1	none (no result: Cl transport mod, S1P3 antag)
CCOc1ccc(N(CC(=O)N2CCC(C(N)=O)CC2)S(C)(=O)=O)cc1	none (no result: Cl transport mod, S1P3 antag)
COc1ccc(OC)c2c1C(=O)C(Cl)=C(Cl)C2=O	PGE2 EP2 inh 112, S1P3 antag 31
Cn1c(SCC(=O)Nc2nc(-c3ccccc3)cs2)nnc1-c1ccncc1	none (no result: Cl transport mod, S1P3 antag)
Oc1ccc(-c2nc3cnccn3c2NC2CCCC2)c(O)c1	none (no result: Cl transport mod, S1P3 antag)
c1ccc(CN2CCN(c3ncnc4c3[nH]c3ccccc34)CC2)cc1	Cl transport mod -5.74 (no result: S1P3 antag)
Cc1nc2ccc3nc(NC(=O)c4ccc5c(c4)OCCO5)sc3c2s1	PGE2 EP2 inh 52
COc1ccc2c(c1)c1ccc3c(c1n2C)C(=O)C=CC3=O	PGE2 EP2 inh 62
COc1ccc(/C=C/C(=O)NC(=S)NNC(=O)c2ccco2)cc1OC	none (no result: Cl transport mod)
Cc1ccc(-c2c[n+](Cc3ccc(Cl)c(Cl)c3)c3n2CCC3)cc1	none
CC[C@H](Cn1ncc2ccccc2c1=O)NC(=O)Cc1ccsc1	none (no result: PGE2 EP2 inh, Cl transport mod, S1P3 antag)
COc1ccc(/C=N/NC(N)=S)cc1	none
CCc1cc2cc(OC)ccc2nc1SCC(=O)Nc1ccc2c(c1)OCO2	none (no result: Cl transport mod, S1P3 antag)
Cc1ccc(C(=O)CC(=O)COc2ccc(Cl)cc2C)cc1	Cl transport mod 17
O=C(O)c1cc(-c2cccc([N+](=O)[O-])c2)nc2ccccc12	none
N#C/C(=C\c1ccc(N2CCOCC2)o1)c1nc2ccccc2[nH]1	PGE2 EP2 inh 42.0 (no result: S1P3 antag)
CCOc1cccc2sc(NC(=O)CC)nc12	none (no result: Cl transport mod, S1P3 antag)
CC(NS(=O)(=O)c1ccccc1)C(=O)NCC1CCCO1 (configuration not stated)	none (no result: Cl transport mod, S1P3 antag)
O=S1(=O)CCN(Cc2ccc(F)cc2)CC1	none
